Where “and” joins values, the source holds several entries; their conditions need not be identical. Equal values may be shown once. Records with an inconclusive call do not appear. A structure can be active in one record and inactive in another. Values without a mark were called inactive. Calls of active or inactive are those of the source. The call rests on the fitted dose curve; in most records, active means well fitted inhibition curve with a large enough effect; inconclusive means small, poorly fitted or top-dose-only effect; inactive means flat fitted curve, though single readings scatter. Peptide text beside a SMILES is read from it.
system: KB-3-1; assay: Cytotoxic Profiling of Annotated Libraries Using Quantitative High-Throughput Screening (AID 1296008); conditions: Five cell lines viability, CellTiter-Glo ATP luminescence, 48-72 h; max response: stronger effect = lower value; further: nearly all actives have a fitted effect of over 60% in size
Text: Cell-based phenotypic screening is a commonly used approach to discover biological pathways, novel drug targets, chemical probes and high-quality hit-to-lead molecules. Many hits identified from high-throughput screening campaign are ruled out through a series of follow-up potency, selectivity/specificity, and cytotoxicity assays. Prioritization of molecules with little or no cytotoxicity for a more in-depth downstream evaluation influence the future direction of projects, so cytotoxicity profiling of the screening libraries at early stage is essential for increasing the likelihood of candidate success. […] For the annotated library, we also examined the primary targets and mechanistic pathways regularly associated with cell death. To our knowledge, this is the first study to use high-throughput screening to profile large libraries for cytotoxicity assessment in both normal and cancer cell lines. In summary, the results generated here constitutes a valuable resource for the scientific community and provides insight on identifying cytotoxic compounds with particular mechanisms of action, and prioritizing compounds with suitable cytotoxicity profile for further evaluation.
A pintool (Kalypsys) was used to transfer 23 nL of compound solution to the 1536-well assay plates. After 48 or 72 hr incubation at 37 degree Celsius, 5% CO2 and 95% humidity, 2.5 uL of CellTiter-Glo (Promega) was dispensed into each well using a dispenser (Aspect Automation, St. Paul, MN) with solenoid valves (Lee Valves, Westbrook CT). Plates were left at room temperature for 10 min before imaging the ATP-coupled luminescence using a ViewLux microplate imager (PerkinElmer, Waltham, MA).
On the % scale 0 is the no-effect control and ±100 the full control effect; potency means the concentration at half of the fitted maximal effect.

SMILES | outcome | max response | Potency
N[C@@H](Cc1cc(I)c(Oc2cc(I)c(O)c(I)c2)c(I)c1)C(=O)O | inactive | -0.982% and 2.52% | –
CN(C)C(=O)[C@H](O)[C@H](Cc1ccccc1)NC(=O)c1cc2cc(Cl)ccc2[nH]1 | inactive | -0.73% | –
CC(C)[C@H](N)C(=O)OCCOCn1cnc2c(=O)[nH]c(N)nc21 | inactive | 10.2% | –
CCC(C)(Oc1ccc(C2(c3ccc(OC(C)(CC)C(=O)O)cc3)CCCCC2)cc1)C(=O)O (stereo unspecified) | inactive | -0.0453% and 5.37% | –
Cc1ccc(Nc2nccc(N(C)c3ccc4c(C)n(C)nc4c3)n2)cc1S(N)(=O)=O | – | -14.3% and -5.07% and -20.5% | –
NC(=O)Cc1cccc(C(=O)c2ccccc2)c1N | – | -8.75% | –
CC(C)(S)[C@@H](N)C(=O)O | – | 2.35% and 8.6% | –
CCCc1cc(=O)[nH]c(=S)[nH]1 | inactive | 0.476% | –
CC1(C)C(=O)N(CCN2CCC(C(=O)c3ccc(F)cc3)CC2)c2ccccc21 | – | 2.39% | –
CCN(CC)CCOc1ccc(Cc2ccccc2)cc1 | – | -7.39% and -3.92% | –
CCCCCCCCCCCCCCCCCCCCCCO | – | -15.7% and 8.97% | –
CC(C)[N+]1(C)[C@@H]2CC[C@H]1CC(OC(=O)C(CO)c1ccccc1)C2 (stereo partly specified) | – | 9.75% and 15.3% | –
NS(=O)(=O)c1cc(C(=O)O)c(NCc2ccco2)cc1Cl | – | -9.49% and -2.22% | –
CCN(CC)C(=S)SSC(=S)N(CC)CC | – | 0.882% and 32.2% | 83.3 nM (active)
COc1cc2c(cc1OC)C1CC(=O)C(CC(C)C)CN1CC2 (stereo unspecified) | – | -0.991% | –
CC1=C(C(=O)O)N2C(=O)[C@@H](NC(=O)[C@H](N)C3=CCC=CC3)[C@H]2SC1 | inactive | -3.32% | –

SMILES | outcome | max response | Potency
COC(=O)[C@H](Cc1ccccc1)NC(=O)[C@@H](N)CC(=O)O (H-Asp-Phe-OMe) | – | 0.426% and 2.8% and -6.99% | –
CC(=O)Nc1ccc(O)cc1 | – | 23.8% and 2.6% | –
C[C@H](Cn1cnc2c(N)ncnc21)OCP(=O)(O)O | inactive | – | –
Cc1nc(Nc2ncc(C(=O)Nc3c(C)cccc3Cl)s2)cc(N2CCN(CCO)CC2)n1 | – | -28.1% | –
Cc1cc2cc3c(C)cc(=O)oc3c(C)c2o1 | inactive | -3.63% | –
O=C(O)c1cn(-c2ccc(F)cc2)c2cc(N3CCNCC3)c(F)cc2c1=O | – | 14.5% and 6.97% | –
O=C(NCCO[N+](=O)[O-])c1cccnc1 | inactive | – | –
Cc1cc(O)c2c(c1)C(=O)c1cc(O)cc(O)c1C2=O | – | -3.32% | –
COCCCOc1ccnc(CS(=O)c2nc3ccccc3[nH]2)c1C (stereo unspecified) | inactive | -10% | –
Nc1cc(C(Cl)=C(Cl)Cl)c(S(N)(=O)=O)cc1S(N)(=O)=O | – | -2.94% and -17.4% | –
Cc1cccc(C#Cc2ccccc2)n1 | – | 9.05% | –
C=CCc1cc(OC)c(O)c(C(=O)NCCO)c1 | – | 8.32% and 9.16% | –
COc1ccc(C2(C#N)CCC(C(=O)O)CC2)cc1OC1CCCC1 (stereo unspecified) | – | 6.11% and 7.73% and 2.33% | –
CCCCCCCCOc1ccccc1C(=O)Nc1ccc(C(=O)OCC[N+](C)(CC)CC)cc1 | – | 3.44% | –
CC(C)c1ccc2oc3nc(N)c(C(=O)O)cc3c(=O)c2c1 | inactive | -4.86% | –

From PubChem BioAssay (NCATS)
